Measurements: PubChem BioAssay (EPA / NIEHS)
Results filed as inconclusive are left out. Calls of active or inactive are those of the source. Rule for the calls: active = hit-call score of the fitted dose curve at least 0.9, where 1 is the maximum; inconclusive = response in the unintended direction; inactive = score below 0.9.

Test: ACEA_ER_AUC_viability: ACEA Biosciences xCELLigence Real-Time Cell Analysis on Estrogen Receptor Agonism for Viability (AID 2283782);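 note: hit means loss of impedance signal meaning reduced cell growth or viability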
How it was run: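 Viability endpoint: reduced impedance area under the curve relative to DMSO, recorded by real-time electrode sensing over ~80 h of continuous exposure. Duplicate plates of T47D in hormone-depleted medium; eight concentrations, 1:4 dilutions, 100 uM maximum.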

SMILES | outcome | AC50
O=S(=O)(O)c1ccc(Nc2nc(Nc3ccc(C=Cc4ccc(Nc5nc(Nc6ccc(S(=O)(=O)O)cc6)nc(N(CCO)CCO)n5)cc4S(=O)(=O)O)c(S(=O)(=O)O)c3)nc(N(CCO)CCO)n2)cc1 | inactive | –
O=C1CCCCCCCCCCC1 | inactive | –
CC(=O)CCC1=C(C)CCCC1(C)C | – | 81.5 µM (active)
O=C(O)c1cc(O)c2ccccc2c1O | – | 26 µM (active)
O=C(OCCc1ccccc1)c1ccccc1 | – | 85.9 µM (active)
Oc1ccc(/C=C/c2cc(O)cc(O)c2)cc1 | – | 20.6 µM (active)
c1ccc2sc(SSN3CCOCC3)nc2c1 | – | 84.8 µM (active)
CO[Si](C)(C)OC | inactive | –
C/C=C/C=C/CCCCCCCO | – | 79.4 µM (active)
COC(=O)c1ccccc1C | inactive | –
Nc1ccnc(=O)[nH]1 | inactive | –
CC(Cl)COP(=O)(OCC(C)Cl)OCC(C)Cl (stereo not drawn) | inactive | –
CCc1cccc(C)c1N(C(=O)CS(=O)(=O)O)C(C)COC (stereo not drawn) | – | 50 µM (active)
CC(C)=CCl | inactive | –
CCc1cccc(CC)c1 | inactive | –
CC1=CC(C)C(C=O)CC1 (stereo not drawn) | inactive | –
Nc1nc(N)nc(-c2ccccc2)n1 | inactive | –

SMILES | outcome | AC50
CC1C(C)(C)C2=C(C(=O)CCC2)C1(C)C (stereo not drawn) | inactive | –
Cc1c(Cl)cccc1Cl | inactive | –
CCCCCCCCCCCC(C)=O | – | 66.7 µM (active)
CCN1CN(CC)CN(CC)C1 | – | 66.4 µM (active)
CCCCCCCCCCCC(=O)OCC | inactive | –
Cc1cc(=O)[nH]c(=O)[nH]1 | inactive | –
CC1(C)C(=O)N(CO)C(=O)N1CO | inactive | –
CCC(C)c1ccccc1 (stereo not drawn) | inactive | –
CCCCCCOc1ccc(N)cc1 | – | 86.8 µM (active)
C=C(C)C(=O)OCCCCCCCCCCCC | inactive | –
C=CC(=O)NC(C)(C)C | inactive | –
c1ccc2c(c1)[nH]c1ccccc12 | – | 36.4 µM (active)
O=C(C=Cc1ccccc1)OCCc1ccccc1 | – | 58 µM (active)
CCCCCCCC(=O)OCC | inactive | –
Cn1cccc1 | inactive | –
CCOC(=O)CC(=O)c1ccccc1 | – | 50 µM (active)
